Experimental data taken from PubChem BioAssay AID1851 (National Center for Advancing Translational Sciences (NCATS), 2009).
About 5,100 (32%) of roughly 16,000 compounds were called active. About 25% were inconclusive and are not listed. This is one part of the list. Values without a mark were called inactive. The call rests on the fitted dose curve; in most records, active means well fitted curve in the direction sought with a large enough effect; inconclusive means small, poorly fitted or top-dose-only effect, or effect the other way; inactive means no such curve, though single readings can be large or run the other way.

molecular target: Cytochrome P450 3A4 (Homo sapiens) (UniProt P08684); assay: Cytochrome panel assay with activity outcomes; settings: recombinant CYP, pro-luciferin dealkylation, luminescence, p450-cyp3a4; series mostly up to 57.1 µM; activity, negative = inhibition: at the top concentration
On the % scale 0 is the no-effect control and ±100 the full control effect.

Chain of Cytochrome P450 3A4 (Homo sapiens) (P08684 whole entry, looked up): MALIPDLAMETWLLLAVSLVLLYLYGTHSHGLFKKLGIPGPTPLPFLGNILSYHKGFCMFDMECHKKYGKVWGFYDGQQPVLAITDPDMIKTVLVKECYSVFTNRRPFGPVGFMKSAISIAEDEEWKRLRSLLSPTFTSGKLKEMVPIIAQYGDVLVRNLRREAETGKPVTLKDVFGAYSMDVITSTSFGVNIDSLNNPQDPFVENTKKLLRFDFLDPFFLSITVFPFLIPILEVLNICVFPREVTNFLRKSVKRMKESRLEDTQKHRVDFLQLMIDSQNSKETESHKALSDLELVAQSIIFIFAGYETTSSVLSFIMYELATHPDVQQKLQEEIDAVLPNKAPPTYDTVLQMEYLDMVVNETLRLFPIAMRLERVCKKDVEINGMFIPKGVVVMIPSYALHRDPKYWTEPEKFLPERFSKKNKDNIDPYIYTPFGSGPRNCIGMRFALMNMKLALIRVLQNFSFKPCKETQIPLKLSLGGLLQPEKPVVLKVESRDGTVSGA

Structure (SMILES)	AC50	activity, negative = inhibition
CCNc1ncc2nc(CCc3ccccc3)c(=O)n(-c3ccc(OC)cc3)c2n1	6.31 µM (active)	
Cc1[nH]n2c(=O)c3c(nc2c1-c1cccc2ccccc12)CCC3		-9.59%
Clc1ccc(COc2ccccn2)cc1Cl		-7.19% [at 2.29 µM]
COC(=O)COc1ccsc1C(=O)OC		-5.82%
C=CC[C@@H]1C=C[C@@H](O/N=C(/C)CCC(=O)OC[C@@H]2O[C@H](C#Cc3ccccc3)C=C[C@@H]2Oc2ccc(C)cc2)[C@@H](CO)O1	5.01 µM (active)	
O=C(Nc1cccc2ccccc12)c1cn(-c2ccccc2)nc1-c1cccs1	7.94 µM (active)	
CNc1ncncc1-c1ccccc1C	0.631 µM (active)	
C/C(CCC(=O)OC[C@@H]1O[C@H](C#Cc2ccccc2)C=C[C@@H]1Oc1ccc(C)cc1)=N/OC[C@@H](O)[C@H]1O[C@H]2OC(C)(C)O[C@H]2[C@@H]1O	3.98 µM (active)	
COc1ccc(CNc2nc(-c3ccccc3CN(C)C)nc3ccccc23)c(OC)c1	7.94 µM (active)	
NC(=O)C1(NC(=O)[C@@H]2CC3(CC(c4cccc(NC(=O)c5cc([N+](=O)[O-])cc([N+](=O)[O-])c5)c4)=NO3)CN2C(=O)c2ccccc2)CC1 (some centres undefined)	3.16 µM (active)	
Cc1cnc(CNc2ncnc3ccc(-c4cccc(NS(C)(=O)=O)c4)cc23)cn1	12.6 µM (active)	
O=C(NCCCN1CCN(c2ccccc2F)CC1)C1CCC(=O)N1C1CCCCC1 (centres undefined)	inactive	
O=c1cnc2cnc(Oc3cccc(Cl)c3)nc2n1C[C@H]1CCCO1		-20.3%
O=C(O)c1ccc(Sc2nnnn2-c2ccccc2)c([N+](=O)[O-])c1		-2.88% [at 11.4 µM]
COc1ccc(Oc2ncc3nc(-c4cn(C)c5ccccc45)c(=O)n(C4CC4)c3n2)cc1	12.6 µM (active)	
COc1cc(NC(=S)Nc2ccc(S(=O)(=O)N3CCOCC3)cc2)cc(OC)c1OC	15.8 µM (active)	
COc1ccc2[nH]c(-c3ccccc3)c(CCNC(C)=O)c2c1	12.6 µM (active)	
O=S1(=O)C=C(SCc2cccc(Cl)c2)Nc2ccccc21	2 µM (active)	
CN(C(=S)Nc1ccccc1F)C1(c2ccccc2Cl)CCCCC1=O (centres undefined)		-21.2% [at 2.29 µM]
CC1(C)SC(=S)N(NC(=O)Nc2ccccc2)C1N(O)C(=O)Nc1ccccc1 (centres undefined)	2.51 µM (active)	
COC(=O)[C@@]1(Cc2ccc(OC)cc2)[C@H]2c3cc(C(=O)N4CCCC4)n(Cc4nc5ccccc5[nH]4)c3C[C@H]2CN1C(=O)c1ccccc1	2 µM (active)	
CCn1ncc(C(=O)Nc2cc(C)on2)c1C		6.4% [at 2.29 µM]
CCCc1c(-c2ccc(O)cc2)nn(-c2ccc(O)cc2)c1-c1ccc(O)cc1	2.51 µM (active)	
Cc1sc(NC(=O)C2CCCCC2C(=O)O)c(C(N)=O)c1C (centres undefined)		14.4% [at 2.29 µM]
CNc1cnn(-c2ccccc2)c(=O)c1Cl		6.78%

Structure (SMILES)	AC50	activity, negative = inhibition
C#CCSc1nc(Cc2ccc(Cl)cc2)nc2ccccc12	15.8 µM (active)	
CCNc1ncc2nc(-c3ccc(F)cc3)c(=O)n(CCOC)c2n1		13.3%
Nc1cc2c(nc3c4ccccc4c(N)cc3[n+]2-c2cccc3ccccc23)c2ccccc12 (tested in a mixture with another compound)		-29.5% [at 11.4 µM]
COc1cc(Br)c(C(C)NC(=O)c2cccc(Br)c2)cc1OC (centres undefined)	0.282 µM (active)	
Nc1ccc(N=Nc2c(S(=O)(=O)O)cc3ccccc3c2S(=O)(=O)O)cc1		5.34% [at 11.4 µM]
COc1ccc(-n2c(=O)c(-c3ccc(Cl)cc3)nc3cnc(N4CCOCC4)nc32)cc1		-5.16%
Cc1nc(Cl)c(C#N)cc1-c1ccccc1		-8.93%
O=C(CCc1ccccc1)NNC(=O)c1ccco1		-9.25%
Cc1ccc(-n2c3c(c(=O)[nH]c2=O)C(NS(=O)(=O)c2ccc(C)cc2)(C(F)(F)F)C(=O)N3)cc1 (centres undefined)		-13.8%
O=C1C2=C(NC(=S)NC2c2ccc(Cl)cc2)NC(c2ccc(Cl)cc2)N1c1ccc(Cl)cc1 (centres undefined)	2.82 µM (active)	
FC(F)(F)c1ccccc1-c1cncnc1Nc1ccccc1	0.501 µM (active)	
O=C(NC(N1CCCC1)C(Cl)(Cl)Cl)c1ccccc1 (centres undefined)		-21.3%
CNc1nc(-c2cccc(NS(C)(=O)=O)c2)nc2ccccc12	10 µM (active)	
Cc1cc(C)nc(SCC(=O)Nc2ccccc2[N+](=O)[O-])n1		-9.77%
Cc1ccccc1NC(=O)/C(=C/c1ccccc1)c1ccccc1		12.5% [at 11.4 µM]
O=C1c2ccccc2-c2ccc(NC(=O)[C@H]3CCCC[C@@H]3C(=O)O)cc21		-29% [at 11.4 µM]
O=C(NCCCn1ccnc1)c1ccc(Br)c(S(=O)(=O)N2CCOCC2)c1	2 µM (active)	
CC(C)Oc1ccc(CNC(=O)CC(c2ccccc2)c2cc(Cl)ccc2O)cc1 (centres undefined)	10 µM (active)	
COC(=O)CNC(=O)CCCCC(=O)NCC(=O)OC		2.89%
COc1ccc(NC(=O)CC2C(=O)N(c3cccc(OC)c3)C(=O)N2C2CCCCC2)cc1 (centres undefined)	8.91 µM (active)	
COc1ccc2c(c1)C(=O)N(c1ccccc1)C(=O)C2	2.24 µM (active)	
Cc1cc(C)c[n+](CC(=O)c2cc3ccccc3oc2=O)c1		-13.7%
NC(N)=NC(=O)c1nc(Cl)c(N2CCCCCC2)nc1N		-23.3%
CCc1cc(C(=O)NNC(=S)NCC2CCCO2)cs1 (centres undefined)		-21.7%
